Laboratory results taken from PubChem BioAssay (NCATS).
Records with an inconclusive call do not appear. Calls of active or inactive are those of the source. Calls follow the shape of the dose curve; as a rule, active = well fitted curve in the direction sought with a large enough effect; inconclusive = small, poorly fitted or top-dose-only effect, or another doubt; inactive = no such curve, though single readings can be large; an effect the other way counts as inactive or inconclusive.

What was measured:
[1] = Cellular Toxicity (caspase-3) Mesangial (AID 660); settings: mesangial cells, normalized: DMSO 0%, 100 µM tamoxifen 100%; at 91.7 µM (top of the series);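 also: combined caspase 3 and 7 activity read by Caspase-Glo luminescence; cells exposed to compound for 16 h before the caspase read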
How it was run: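 Seed cells derived from normal human renal glomeruli, incubate 5 h, add compounds across concentrations and incubate 16 h at 37 °C. Caspase 3/7 activation is then quantified by luciferase light, with AC50 derived by Hill modeling.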

[2] = Cellular Toxicity (caspase-3) SK-N-SH (AID 661);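 also: 0% = DMSO basal and 100% = 10 µM staurosporine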
How it was run: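 Cells were seeded and incubated 5 hr at 37 °C, dosed with compound over a concentration range for 16 hr, then given Caspase-Glo 3/7 reagent for 1 hr at room temperature before luminescence reading.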

[3] = Cellular Toxicity (caspase-3) H-4-II-E (AID 663); settings: H-4-II-E rat hepatoma, scaled: DMSO 0%, 100 µM tamoxifen 100%; at 92.2 µM (top of the series);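 also: cells exposed to compound for 16 hr before readout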
How it was run: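 Caspase 3/7 activation measured by luminescent aminoluciferin substrate cleavage after 16 hr compound treatment of H-4-II-E cells in complete medium. Increase normalized between DMSO (basal) and 100 uM tamoxifen (100%); Hill-equation AC50 from concentration-response.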

[4] = Cellular Toxicity (caspase-3) Hek293 (AID 664); settings: HEK293 caspase-3 activation, DMSO = 0%, 100 µM tamoxifen = 100%; at 92.2 µM (top of the series);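 also: cells exposed to compound for 16 h at 37 °C before readout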
How it was run: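 qHTS, HEK293 (human embryonic kidney), 16 h cpd exposure in complete medium. Caspase-3/7 activation = luminescence increase; normalized to DMSO/100 uM tamoxifen; Hill-fit AC50.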

[5] = Cellular Toxicity (caspase-3) N2a (AID 665);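 also: compound exposure lasted 16 h at 37 °C before readout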
How it was run: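 Caspase-3/7 activation, measured as increased luminescence from aminoluciferin release, is quantified in mouse N2a cells exposed to compounds for 16 h. Values are normalized to DMSO and 10 uM staurosporine, with AC50 derived by Hill modelling.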

[6] = Cellular Toxicity (caspase-3) NIH 3T3 (AID 666);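 also: caspase signal read after 16 h compound exposure; 0% = DMSO basal and 100% = 100 µM tamoxifen stimulation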
How it was run: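 Cells were plated at 1000 per well and incubated 5 hr at 37°C, then compound was added for 16 hr. Caspase-Glo 3/7 reagent followed for 20 min at room temperature before luminescence was read.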

[7] = Cellular Toxicity (caspase-3) Renal Proximal Tubule (AID 667); settings: Potency: caspase-3 activation;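 also: cells exposed to compound for 16 hours at 37 °C before detection; 0% = DMSO basal and 100% = 10 µM staurosporine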
How it was run: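 In qHTS format, rat primary proximal tubule cells seeded at 1000 per well are exposed to compounds for 16 hours at 37 °C. An increase in Caspase-Glo 3/7 luminescence indicates caspase activation.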

[8] = molecular target: Cytochrome P450 3A4 (Homo sapiens) (UniProt P08684); assay: qHTS Assay for Inhibitors and Substrates of Cytochrome P450 3A4 (AID 884); also: % is scaled to controls: 0 for no effect and ±100 for the full control effect; nearly all actives have a fitted effect of over 50% in size
How it was run: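 Luminescent readout of luciferin produced by CYP3A4 (20 nM) dealkylation of Luciferin-PPXE, 25 uM (its KM). NADPH-driven reaction ran 60 min at RT after 10 min compound preincubation; data scaled to 57 uM ketoconazole as 100% inhibition.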

[9] = MultiTox-Fluor Cytotoxicity Assay - LYMP1-001 - Dead Cells (AID 946)
How it was run: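 Cytotoxicity as increased dead-cell protease fluorescence (bis-AAF-R110, 485/520 nm), read 60 min after MultiTox-Fluor reagent. Human lymphoblastoid line exposed 16 h; Hill-fitted AC50, with DMSO as 0% and 15 uM tetraoctylammonium bromide as 100%.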

[10] = MultiTox-Fluor Cytotoxicity Assay - LYMP1-001 - Live Cells (AID 947);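 also: 0% = DMSO only and full inhibition = tetraoctylammonium bromide control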
[11] = MultiTox-Fluor Cytotoxicity Assay - LYMP1-002 - Live Cells (AID 955); also: % is scaled to controls: 0 for no effect and ±100 for the full control effect
How it was run: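 Cells were seeded at 2500 per well and incubated 5 hr. Compounds were then added for 16 hr at 37 C, followed by MultiTox-Fluor reagent for 60 min at room temperature and fluorescence reading of viable-cell protease signal.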

[12] = MultiTox-Fluor Cytotoxicity Assay - LYMP1-002 - Dead Cells (AID 960); also: nearly all actives have a fitted effect of over 60% in size
How it was run: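 Cells were plated, rested 5 hr, then treated with compound dilution series for 16 hr at 37 C. After adding substrate reagent and 60 min at room temperature, dead-cell protease fluorescence gave concentration-response curves fitted by the Hill equation.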

[13] = MultiTox-Fluor Cytotoxicity Assay - LYMP1-003 - Dead Cells (AID 961); also: nearly all actives have a fitted effect of over 70% in size
How it was run: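 Dead-cell protease release, detected as bis-AAF-R110 fluorescence at 485/520 nm, was measured in LYMP1-003 cells after 16 h compound treatment at 37 C. AC50 values came from Hill-modeled qHTS curves normalized to DMSO (0%) and 15 uM tetraoctylammonium bromide (100%).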

[14] = Cell Viability - LYMP1-003 - Assay at 24 hr (AID 963);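 also: plate controls were DMSO only for no effect and tetraoctylammonium bromide positive control for full effect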
How it was run: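 Cytotoxicity is scored as a concentration-dependent fall in ATP-linked luciferase signal in human lymphoblastoid LYMP1-003 cells treated 24 hr at 37 C in complete culture medium.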

[15] = Cell Viability - LYMP1-003 - Assay at 40 hr (AID 964); also: % is scaled to controls: 0 for no effect and ±100 for the full control effect; nearly all actives have a fitted effect of over 60% in size
How it was run: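 Luminescent ATP signal (CellTiter-Glo) served as the viability read-out after 40 hr compound treatment of human lymphoblastoid LYMP1-003 cells at 37 C. Decreases in ATP were fitted with the Hill equation to give AC50.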

[16] = Cell Viability - LYMP2-003 (AID 965);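 also: cells exposed to compounds for 24 h before reading; 0% = DMSO only and full effect = 92 µM tetraoctylammonium bromide; nearly all actives have a fitted effect of over 50% in size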
How it was run: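 Acute cytotoxicity is scored as a concentration-dependent drop in intracellular ATP, measured by luciferase luminescence in human lymphoblastoid cells treated for 24 hours at 37 C. AC50 values derive from Hill-equation modelling.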

[17] = Cell Viability - LYMP2-001 (AID 921);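 also: cells exposed to compound for 24 h at 37 °C; 0% = DMSO only and full inhibition = tetraoctylammonium bromide control wells; nearly all actives have a fitted effect of over 70% in size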
How it was run: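 qHTS, 1536-well; lymphoblastoid cells, 24 hr compound, 37 C; ATP by CellTiter-Glo, 30 min RT; luminescence; Hill-fit AC50.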

[18] = Cell Viability - LYMP1-002 - Assay at 16 hr (AID 948);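 also: 0% = DMSO alone and full effect = 92 µM tetraoctylammonium bromide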
How it was run: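 Acute cytotoxicity is scored as a concentration-dependent fall in intracellular ATP in a human lymphoblastoid line (LYMP1-002) after 16 hr compound exposure at 37 C, measured by luciferase luminescence.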

[19] = MultiTox-Fluor Cytotoxicity Assay - LYMP1-003 - Live Cells (AID 962);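 also: 0% = DMSO only and full loss = 92 µM tetraoctylammonium bromide; cytotoxic hits lower the live-cell protease signal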
How it was run: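 Acute cytotoxicity is scored as a drop in live-cell protease activity in human lymphoblastoid LYMP1-003 cells after 16 hr compound exposure at 37 C. AC50 values come from Hill-equation modelling of concentration-response data.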

[20] = molecular target: Cytochrome P450 3A4 (Homo sapiens) (UniProt P08684); assay: qHTS Assay for Activators of Cytochrome P450 3A4 (AID 885); also: nearly all actives have a fitted effect of over 65% in size
How it was run: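 Luminescent readout of luciferin formed from 25 uM Luciferin-PPXE (KM level) by 20 nM CYP3A4 in 200 mM KPO4, with 60 min NADPH-driven reaction at room temperature after 10 min compound exposure. Ketoconazole (57 uM) defined 100% inhibition.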

Cytochrome P450 3A4 (Homo sapiens), sequence (P08684 whole entry, looked up): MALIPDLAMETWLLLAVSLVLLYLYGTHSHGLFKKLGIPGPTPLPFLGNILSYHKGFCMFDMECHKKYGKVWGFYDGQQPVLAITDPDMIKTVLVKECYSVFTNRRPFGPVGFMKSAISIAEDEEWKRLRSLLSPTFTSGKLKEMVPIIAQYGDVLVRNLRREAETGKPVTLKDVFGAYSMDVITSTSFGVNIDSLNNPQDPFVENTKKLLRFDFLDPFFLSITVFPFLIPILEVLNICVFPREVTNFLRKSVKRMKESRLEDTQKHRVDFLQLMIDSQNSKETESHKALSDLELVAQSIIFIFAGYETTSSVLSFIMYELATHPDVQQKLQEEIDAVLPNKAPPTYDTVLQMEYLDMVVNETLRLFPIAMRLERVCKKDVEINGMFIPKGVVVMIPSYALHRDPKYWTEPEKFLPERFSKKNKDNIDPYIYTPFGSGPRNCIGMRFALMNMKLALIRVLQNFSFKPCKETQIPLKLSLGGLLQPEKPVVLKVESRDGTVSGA

O=C1OC(=O)c2c(Br)c(Br)c(Br)c(Br)c21
inactive: caspase-3 activation [1] 0.186% | outcome [2] | caspase-3 activation [3] 0.557% | caspase-3 activation [4] 1.35% | outcome [5] | outcome [6] | Potency [7] | Potency [8] | outcome [9] | outcome [10] | outcome [11] | outcome [12] | Potency [13] | Potency [14] | Potency [15] | Potency [16]

CC(=O)OC(C)=O
inactive: caspase-3 activation [1] 0.184% | outcome [2] | caspase-3 activation [3] -0.382% | caspase-3 activation [4] -0.384% | outcome [5] | outcome [6] | Potency [7] | Potency [8] | Potency [17] | outcome [9] | outcome [18] | outcome [12] | Potency [13] | Potency [19] | Potency [14] | Potency [15] | Potency [16]

O=C(O)/C=C/C(=O)O
inactive: caspase-3 activation [1] -0.622% | outcome [2] | caspase-3 activation [3] 1.4% | caspase-3 activation [4] -1.62% | outcome [5] | outcome [6] | Potency [7] | Potency [8] | Potency [17] | outcome [9] | outcome [11] | Potency [13] | Potency [14] | Potency [15] | Potency [16]

Cc1cccc(C)c1[N+](=O)[O-]
inactive: caspase-3 activation [1] 0.452% | outcome [2] | caspase-3 activation [3] -0.326% | caspase-3 activation [4] -0.173% | outcome [5] | outcome [6] | Potency [7] | Potency [8] | outcome [9] | outcome [10] | outcome [18] | outcome [12] | Potency [13] | Potency [19] | Potency [14] | Potency [15] | Potency [16]

CCC(=O)/C=C/C1C(C)=CCCC1(C)C (stereo not given)
inactive: caspase-3 activation [1] 0.383% | outcome [2] | caspase-3 activation [3] 2.63% | caspase-3 activation [4] 2.12% | outcome [5] | outcome [6] | Potency [7] | outcome [20] | Potency [17] | outcome [9] | outcome [10] | outcome [18] | outcome [11] | outcome [12] | Potency [13] | Potency [19] | Potency [14] | Potency [15] | Potency [16]

Cc1ccc(C)c(N)c1
inactive: caspase-3 activation [1] 1.89% | outcome [2] | caspase-3 activation [3] 3.4% | caspase-3 activation [4] 3.4% | outcome [5] | outcome [6] | Potency [7] | Potency [8] | outcome [9] | outcome [18] | outcome [11] | outcome [12] | Potency [13] | Potency [19] | Potency [14] | Potency [15] | Potency [16]

COc1ccccc1[N+](=O)[O-]
inactive: caspase-3 activation [1] -1.05% | outcome [2] | caspase-3 activation [3] 0.0394% | caspase-3 activation [4] -0.651% | outcome [5] | outcome [6] | Potency [7] | Potency [8] | outcome [9] | outcome [18] | outcome [11] | outcome [12] | Potency [13] | Potency [19] | Potency [14] | Potency [15] | Potency [16]

CC(=O)c1ccc([N+](=O)[O-])cc1
inactive: caspase-3 activation [1] -0.175% | outcome [2] | caspase-3 activation [3] 0.949% | caspase-3 activation [4] -0.704% | outcome [5] | outcome [6] | Potency [7] | Potency [8] | outcome [9] | outcome [10] | outcome [18] | outcome [11] | outcome [12] | Potency [13] | Potency [19] | Potency [14] | Potency [15] | Potency [16]

O=Cc1ccc(C(=O)O)cc1
inactive: caspase-3 activation [1] 0.146% | outcome [2] | caspase-3 activation [3] -0.315% | caspase-3 activation [4] -1.79% | outcome [5] | outcome [6] | Potency [7] | Potency [8] | outcome [9] | outcome [10] | outcome [11] | Potency [13] | Potency [19] | Potency [14] | Potency [15] | Potency [16]

FB(F)F
inactive: caspase-3 activation [1] 3.07% | outcome [2] | caspase-3 activation [3] 0.388% | caspase-3 activation [4] 2.37% | outcome [5] | outcome [6] | Potency [7] | Potency [8] | outcome [9] | outcome [10] | outcome [18] | outcome [11] | outcome [12] | Potency [13] | Potency [19] | Potency [14] | Potency [15] | Potency [16]

C=CC(=O)OCCCC
inactive: caspase-3 activation [1] 0.429% | outcome [2] | caspase-3 activation [3] -0.465% | caspase-3 activation [4] 0.453% | outcome [5] | outcome [6] | Potency [7] | Potency [8] | Potency [17] | outcome [10] | outcome [18] | outcome [11] | outcome [12] | Potency [13] | Potency [19] | Potency [14] | Potency [15] | Potency [16]

CC(=O)c1cc(C)oc1C
inactive: caspase-3 activation [1] 0.543% | outcome [2] | caspase-3 activation [3] -0.25% | caspase-3 activation [4] 0.799% | outcome [5] | outcome [6] | Potency [7] | Potency [8] | outcome [9] | outcome [10] | outcome [18] | outcome [11] | outcome [12] | Potency [13] | Potency [19] | Potency [14] | Potency [15] | Potency [16]

CCNc1cc(O)ccc1C
inactive: caspase-3 activation [1] 0.47% | outcome [2] | caspase-3 activation [3] 1.36% | caspase-3 activation [4] 0.389% | outcome [5] | outcome [6] | Potency [7] | outcome [20] | Potency [17] | outcome [9] | outcome [10] | outcome [18] | outcome [11] | outcome [12] | Potency [13] | Potency [19] | Potency [14] | Potency [15] | Potency [16]

CC(C)C=O
inactive: caspase-3 activation [1] 1.06% | outcome [2] | caspase-3 activation [3] 0.472% | caspase-3 activation [4] -1.91% | outcome [5] | outcome [6] | Potency [7] | Potency [8] | Potency [17] | outcome [9] | outcome [18] | outcome [12] | Potency [13] | Potency [19] | Potency [14] | Potency [15] | Potency [16]

Nc1cc(Cl)c([N+](=O)[O-])cc1O
inactive: caspase-3 activation [1] -0.0539% | outcome [2] | caspase-3 activation [3] 1.74% | caspase-3 activation [4] 5.51% | outcome [5] | outcome [6] | Potency [7] | outcome [20] | Potency [17] | outcome [9] | outcome [10] | outcome [18] | outcome [11] | outcome [12] | Potency [13] | Potency [19] | Potency [14] | Potency [16]
